Tg IFNy HTS: T. gondii growth inhibition with IFN-gamma, primary screen, cell-based. Toxoplasma gondii growth in IFN-gamma-treated host cells; hits give low values. activity change, negative = inhibition, % (no concentration beside the values). hit rate 3.8% among 69,000. AID 1259416, 2018; in the data active = activity change below about -70%, passing the limit was not always enough;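 note: host cells are HeLa cells infected with Toxoplasma gondii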
Large screens that a line does not name were inactive. Shown is part of a subset that was picked to be rich in hits.

COc1ccc(C2Sc3ccccc3N=C3c4ccccc4CCC32)cc1 (configuration not stated)	none
CCOc1cc2c(cc1CN1CCCC3(C1)OCCc1cnc(C)nc13)OCO2 (configuration not stated)	none
CN(C)C(=O)c1ccc2c(c1)CN(C(=O)c1cccnc1)C2c1cnco1 (configuration not stated)	none
Cc1nc(Nc2ncc(C(=O)Nc3c(C)cccc3Cl)s2)cc(N2CCN(CCO)CC2)n1	Tg IFNy HTS -77
CC(=O)N(C)Cc1ncn2c1CN(C(=O)c1ccc[nH]1)CCC2	none
CC(C)N(CCCNS(=O)(=O)c1ccc2[nH]c(=O)ccc2c1)C1CCCCC1	none
O=C(NCc1noc(Cc2ccccc2)n1)c1cccc2ccnn12	none
CCN1C(=O)CCc2cc(C(=O)N3CCOCC3)ccc21	none
O=C(c1cccc(F)c1)N1CCc2ncc(Cn3cccn3)n2CC1	none
COc1cc2ncnc(Nc3ccc(Cl)cc3F)c2cc1OC	Tg IFNy HTS -82
CC(Oc1ccccc1)c1nnc(SCC(=O)N2CCc3ccccc32)n1C (configuration not stated)	none
CC(=O)N1CCc2c([nH]c3ccccc23)C12C(=O)N(C)c1ccccc12 (configuration not stated)	none
COc1cccc(CN2CCC3(CCN(C(=O)N4CCCC4)C3)C2=O)c1 (configuration not stated)	none
Cc1ncsc1CCN(C)c1nc(-c2cccnc2)nc2c1cnn2C	none
Cc1ncnc2c1CCN(CCN1CCCC1)CC2	none
O=C(Nc1ccncc1)Nc1ccc(-c2nc(N3CCOCC3)nc(N3C4CCC3COC4)n2)cc1	Tg IFNy HTS -74
C[C@@H]1CCCCO[C@@H](CN(C)Cc2ccncc2)[C@H](C)CN([C@H](C)CO)C(=O)c2cc(NS(=O)(=O)c3ccc(Cl)cc3)ccc2O1	Tg IFNy HTS -105
Cc1nn(S(=O)(=O)c2ccccc2)c(C)c1Cc1csc2ccc(Cl)cc12	Tg IFNy HTS -89
COc1ccc(S(=O)(=O)Nc2ccc3c(c2)C(=O)N([C@@H](C)CO)C[C@@H](C)[C@@H](CN(C)Cc2ccc(C(F)(F)F)cc2)OCCCC[C@@H](C)O3)cc1	Tg IFNy HTS -109
COc1ccc(S(=O)(=O)N(C)C[C@H]2Oc3c(NC(=O)c4nc5ccccc5s4)cccc3C(=O)N([C@@H](C)CO)C[C@@H]2C)cc1	Tg IFNy HTS -78
CCN1C(=O)C2(CCOCC2)c2cc(Nc3ncccn3)ccc21	none
CCc1cc(=O)oc2cc3occ(-c4ccc(OC)c(F)c4)c3cc12	Tg IFNy HTS -78
CCn1c(C2CCCN(Cc3cccn3-c3cccnc3)C2)nn(C)c1=O (configuration not stated)	none
COc1ccc(C(O)c2nccc3cc(OC)c(OC)cc23)cc1OC (configuration not stated)	none
Cc1ccc(NC(=O)CC(=O)N2Cc3ccccc3CC2C(N)=O)cc1 (configuration not stated)	none
O=C(NCC(c1cccnc1)c1c[nH]c2ccccc12)Nc1ccccc1C(F)(F)F (configuration not stated)	none
CCC(C)NCCOCCOc1ccc(Cl)c2ccccc12 (configuration not stated)	Tg IFNy HTS -94
COc1ccccc1-n1c(=O)n(Cc2nc(-c3ccccc3C)oc2C)c(=O)c2c(C)cc(C)nc21	none
CN(C)C(=O)c1ccc(-c2cccc(-c3nc(C(=O)NC4CCCCC4)cc4c3[C@H](CCO)N([S@@](=O)C(C)(C)C)C4)c2)cc1	none
CC(C)Cc1ccc(S(=O)(=O)N2CCC3(CC2)Nc2ccccc2-n2cccc23)cc1	none
COCCN(C)C(=O)C1CC2(CO1)CN(Cc1ccc(OC)cc1)c1ccccc12 (configuration not stated)	none
C=CCN(Cc1ccc(F)cc1)C(=O)COC(C)C	none
CC(C)Oc1ccc2c(=O)c(-c3ccccc3)coc2c1	none
CSc1nc(-c2cccs2)cc(C(F)(F)F)c1C#N	none
CCOc1cccc(C2c3[nH]c4ccccc4c3CCN2C(=O)c2ccc3c(c2)OCO3)c1 (configuration not stated)	none
O=C(c1sccc1S(=O)(=O)N1CCCC1)N1CCCC(c2ccn[nH]2)C1 (configuration not stated)	none
O=c1[nH]ccc2c1c(=O)[nH]c1ccccc12	Tg IFNy HTS -100
Clc1ccc(-c2nc(C34CC5CC(CC(C5)C3)C4)cs2)cc1	none
Cn1ccnc1-c1nc(NCCN2CCOCC2)ncc1-c1cccs1	none
CC[C@@H]1C(=O)N(C)c2cnc(Nc3ccc(C(=O)NC4CCC(N5CCN(CC6CC6)CC5)CC4)cc3OC)nc2N1C(C)C (some centres not stated)	none
Cc1c(C)n(C2CCCC2)c2ncnc(OC3CCN(C(=O)Cc4ccsc4)CC3)c12	Tg IFNy HTS -80.4
COc1ccccc1CNC(=O)C1=C(C)C(=O)OC12CCN(S(=O)(=O)c1cccs1)CC2	none
C=CCS(=O)(=O)NCC1CCN(Cc2ccc(C)c(C)c2)C1 (configuration not stated)	none
OCCN1CCCn2cnc(CNc3ncccn3)c2C1	none
Cc1cccn2cc(-c3ccc(NC(=O)CNC(=O)c4ccccc4)cc3)nc12	none
Cc1nnsc1C(=O)OCCN(C)c1ccc(C#N)cn1	none
COCCN1C[C@H]2COC[C@@H](C(=O)N3CCCO3)[C@H]2C1	none
CC1CCN(C(=O)c2cc3ccccc3s2)CC1	none
CC(C)Oc1ccc(C2NC(=O)c3ccccc3O2)cc1 (configuration not stated)	Tg IFNy HTS -98
Cc1cnc(N2CCC3(CC2)CC(=O)N(C)c2ccccc23)nc1	none
Cc1cc(C)n(-c2cccc(C(=O)NCc3cccc(OCC4CCCO4)c3)c2)n1 (configuration not stated)	none
CSc1cccc(NC(=O)CN2C(=O)CCc3cc(S(=O)(=O)N4CCCC4)ccc32)c1	none
Cc1c(C(=O)NC(C)Cc2cn(C)c3ccc(F)cc23)cccc1N1CCOCC1 (configuration not stated)	none
CCOc1ccc(-c2nc(Cn3c(=O)c4c(C(=O)OC)cc(C)nc4n(C)c3=O)c(C)o2)cc1OC	none
CC(C)N(C/C=C/c1ccccc1)CC1CCC(=O)N1 (configuration not stated)	none
CN(Cc1cccc(C(=O)Nc2ccnn2C)c1)Cc1cc(C2CC2)n[nH]1	none
Cc1cccnc1[C@]1(O)CC[C@H]2CN(Cc3c(C)nc4sccn34)C[C@H]21	none
Cc1ccccc1SCC(=O)N1CCNCC1C(=O)N1CCOCC1 (configuration not stated)	none
O=C(O)Cn1cnc2ccccc2c1=O	none
O=C(O)CSc1nc2cc(Cl)ccc2s1	Tg IFNy HTS -107
CC(C)(C)c1ccc(C23OC(=O)C4(CCCC4)C2OC(=O)C32CCCC2)cc1 (configuration not stated)	Tg IFNy HTS -73.5
CC1=C(C(=O)NCc2cccc(Cl)c2)C2(CCN(S(C)(=O)=O)CC2)OC1=O	none
CCN(CC)C(=O)Sc1nc2cc(Cl)ccc2s1	none
Cc1noc(C)c1NC(=O)Nc1ccc2c(c1)C(=O)N([C@@H](C)CO)C[C@H](C)[C@H](CN(C)S(=O)(=O)c1cccs1)OCCCC[C@@H](C)O2	none
O=C(NCc1ccc(Cl)cc1)c1nc(N2CCOCC2)c2ccccc2n1	none
Cc1cccc(C(=O)N2CCc3c([nH]c4ccccc34)C2c2cccnc2)c1 (configuration not stated)	Tg IFNy HTS -109
COc1ccc(S(=O)(=O)N(C)C[C@H]2OCCCC[C@H](C)Oc3ccc(NC(=O)Cc4ccccc4)cc3C(=O)N([C@@H](C)CO)C[C@H]2C)cc1	none
Cc1c(Nc2nc3nonc3nc2Nc2cccc(Cl)c2)c(=O)n(-c2ccccc2)n1C	none
CNC(=O)[C@@H]1CC2CN(S(=O)(=O)c3ccc(C)c(F)c3)CC2N1C (some centres not stated)	Tg IFNy HTS -93
CCCc1nc2ccccc2n1C(C)C(=O)Nc1cc(C)nn1Cc1cccnc1 (configuration not stated)	none
COc1ccc(S(=O)(=O)N2CCC(c3nc(C(=O)N(C)C)c(C)o3)CC2)cc1	none
Cc1ccc(-c2nnc(-c3nc(NC(C)c4ccccc4)c4ccccc4n3)o2)cc1 (configuration not stated)	none
